# Assay results: PubChem BioAssay AID743364 (National Center for Advancing Translational Sciences (NCATS), 2014)
# Values without a mark were called inactive. The source made the active and inactive calls. The call rests on the fitted dose curve; in most records, active means well fitted curve in the direction sought with a large enough effect; inactive means no such curve, though single readings can be large or run the other way.
# Experiment: qHTS profiling of inhibitors of Plasmodium falciparum (3D7) proliferation (acoustic dispense)
# Settings: P. falciparum 3D7 in erythrocytes, SYBR Green, 72 h; series mostly up to 49.8 µM
# Source text: Plasmodium falciparum is a virulent malarial parasite that kills 1-2 million people worldwide each year. Transmitted by mosquitoes, the sporozoite form of the parasite enters the blood stream to infect hepatocytes, where they become merozoites that infect red blood cells (erythrocytes). Within erythrocytes, merozoites begin a […] cycle of growth and division, after which the parasite is released to infect new red blood cells. Gametocytes, which form within erythrocytes as well, circulate in the bloodstream and are ingested by the mosquito, thereby completing the life cycle. To profile malarial isolates for differential chemical responses and to identify inhibitors of malarial growth, an assay that measures P. falciparum growth and replication within erythrocytes was employed. This assay uses a DNA binding fluorescent dye (SYBR Green) to detect parasite DNA following cell lysis. Because mature erythrocytes lack DNA, only Plasmodium-derived DNA is detected.
# The SYBR Green viability assay was adapted from a method described previously (Plouffe et al., 2008). For screening 3 ul culture medium was dispensed into 1536 well black clear bottom plates (Aurora Biotechnologies) using a Multidrop Combi (Thermo Fisher Scientific Inc.), 23 nL of compounds in DMSO were added by an acoustic dispenser (EDC Biosystems), and 5 ul of erythrocytes infected with P. falciparum (0.3% parasitemia, 2.5% hematocrit final concentration) were added. The plates were incubated at 37 C in a humidified incubator in 5% CO2 for 72 h, and 2 ul lysis buffer (20 mM Tris HCl, 10 mM EDTA, 0.16% saponin, 1.6% triton X, 10X SYBR Green I supplied as 10,000X […] by Invitrogen) was added to each well. The plates were mixed for 25 sec with gentle shaking and incubated overnight at room temperature in the dark. The following morning, fluorescence intensity at 485(14) nm excitation and 535(25) nm emission wavelengths was measured on an EnVision (Perkin Elmer) plate reader. Plate reads were normalized relative to the control inhibitor (0.29 uM artemisinin) and vehicle (DMSO) wells present on each plate and then corrected by an algorithm using vehicle-only control plates at the beginning and end of the compound plate stack.
SMILES,outcome,activity change
CC(=O)Nc1nnc(S(N)(=O)=O)s1,inactive,
CC1=C(O)C(=O)C=C2C1=CC=C1[C@@]2(C)CC[C@@]2(C)[C@@H]3C[C@](C)(C(=O)O)CC[C@]3(C)CC[C@]12C,inactive,
COC(=O)[C@@]1(OC)C[C@@H]2O[C@@]1(C)n1c3ccccc3c3c4c(c5c6ccccc6n2c5c31)C(=O)N(C)C4,inactive,
C[C@]12O[C@H](C[C@@]1(O)C(=O)O)n1c3ccccc3c3c4c(c5c6ccccc6n2c5c31)CNC4=O,,0.751% [at 4.15 µM]
CN1C(=O)C[C@H](C(=O)N[C@@H](Cc2cnc[nH]2)C(=O)N2CCC[C@@H]2C(N)=O)NC1=O,inactive,
CO[C@H]1CCC(O[C@H]2C[C@H]([C@]3(C)CC[C@]4(C[C@H](O)[C@@H](C)[C@@H]([C@@H](C)C=C(C)C(=O)[C@H](C)C[C@H](C)C(=O)O)O4)O3)O[C@]3(O[C@@H]([C@H]4O[C@@](O)(CO)[C@H](C)C[C@H]4C)C[C@H]3C)[C@H]2C)O[C@H]1C (stereo not given in full),inactive,
O=c1[nH]c2ccc(Cl)cc2c(N[C@@H]2CN3CCC2CC3)c1-c1nc2ccccc2[nH]1,inactive,
CC(C)(N)CNC(=O)CC1CCC2(CC1)OOC1(O2)C2CC3CC(C2)CC1C3 (stereo not given),inactive,
C[C@H]1CCCC=CC2C[C@H](O)C[C@@H]2[C@H](O)C=CC(=O)O1 (stereo not given in full),inactive,
COC1=CC(C)=C[C@@H](C)[C@@H](O)[C@@H](C)CC(C)=CC=C[C@H](OC)[C@H]([C@@H](C)[C@@H](O)[C@H](C)[C@@]2(O)C[C@@H](O)[C@H](C)[C@@H](C(C)C)O2)OC1=O,inactive,
C[C@@H]1C[C@@H]([C@H](O)CC2CC(=O)NC(=O)C2)C(=O)[C@@H](C)C1,inactive,
CC=C(C)C(=O)N[C@@H](c1ccccc1)[C@@H](O)C(=O)O[C@H]1C[C@@]2(O)[C@@H](OC(=O)c3ccccc3)[C@@H]3[C@]4(OC(C)=O)CO[C@@H]4C[C@H](O)[C@@]3(C)C(=O)[C@H](OC(C)=O)C(=C1C)C2(C)C,inactive,
CC(=O)N(O)CCCP(=O)(O)O,inactive,
CC(=Cc1csc(C)n1)[C@@H]1C[C@H]2O[C@@H]2CCC[C@H](C)[C@@H](O)[C@@H](C)C(=O)C(C)(C)[C@@H](O)CC(=O)O1,inactive,
O=C(C[C@@H]1NCCC[C@@H]1O)Cn1cnc2ccccc2c1=O,inactive,
